Laboratory results published in PMC7826789 (International Journal of Molecular Sciences, 2021).

Tests used:
Conditions in all cases: Compound Concentration (nM):1000
LRRK2 = tested on: LRRK2
LTK = tested on: LTK
LYN = tested on: LYN
LZK = tested on: T1, LZK
T1 construct: gene MAP3K13

MAK = tested on: MAK
MAP3K15 = tested on: MAP3K15
MAP3K1 = tested on: MAP3K1
MAP3K2 = tested on: MAP3K2
MAP3K3 = tested on: MAP3K3
MAP3K4 = tested on: MAP3K4
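Also: KINOMEscan scanMAX binding as percent activity remaining versus control; lower means stronger binding.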

SMILES | Percent Control (LRRK2) [%] | Percent Control (LTK) [%] | Percent Control (LYN) [%] | Percent Control (LZK) [%] | Percent Control (MAK) [%] | Percent Control (MAP3K15) [%] | Percent Control (MAP3K1) [%] | Percent Control (MAP3K2) [%] | Percent Control (MAP3K3) [%] | Percent Control (MAP3K4) [%]
NS(=O)(=O)c1ccc(N/N=C2\C(=O)Nc3ccc(Cl)cc32)cc1 [GW280670X] | 72 | 100 | 90 | 100 | 100 | 100 | 63 | 100 | 100 | 100
CC1=C(C(=O)Nc2ccc3[nH]ncc3c2)C(c2ccc(Cl)c(Cl)c2)CC(=O)N1 (centres unmarked) [GSK299115A] | 96 | 84 | 100 | 79 | 100 | 84 | 76 | 85 | 85 | 100
CCS(=O)(=O)c1ccc(OC)c(Nc2ncc(-c3cccc(F)c3)o2)c1 [GW621970X] | 90 | 100 | 36 | 100 | 100 | 95 | 80 | 100 | 100 | 100
Cc1cc(O)cc(C)c1/C=C/c1cncc(C(N)=O)c1 [GW435821X] | 81 | 100 | 38 | 100 | 100 | 100 | 65 | 79 | 59 | 100
Cl.O=C(O[C@H]1CN[C@H](C#Cc2cc3ncnc(Nc4ccc5c(cnn5Cc5ccccc5)c4)c3s2)C1)N1CCOCC1 [GSK200398A] | 97 | 85 | 76 | 100 | 100 | 95 | 56 | 97 | 89 | 82
Cl.O=S1CCN(Cc2ccc(-c3ccc4ncnc(Nc5ccc(OCc6ccccc6)c(F)c5)c4c3)o2)CC1 [GW576924A] | 98 | 100 | 100 | 100 | 100 | 94 | 81 | 100 | 100 | 100
COc1cccc(-n2ncc3c(N/N=C/c4ccncc4)ncnc32)c1 [GW784752X] | 91 | 100 | 58 | 100 | 100 | 97 | 70 | 100 | 84 | 89
CCn1c(-c2nonc2N)nc2c(C#CC(C)(C)O)nc(OCCNC)cc21.Cl [GSK949675] | 100 | 100 | 100 | 91 | 100 | 100 | 100 | 6.9 | 28 | 100
COc1cc2ncnc(Nc3ccc4c(cnn4Cc4ccccc4)c3)c2cc1OC.Cl [GW282449A] | 100 | 46 | 46 | 100 | 100 | 98 | 84 | 100 | 100 | 100
CCS(=O)(=O)c1ccc(OC)c(Nc2ncc(-c3cccc(OC)c3)o2)c1 [GW580509X] | 100 | 100 | 53 | 100 | 100 | 100 | 68 | 100 | 100 | 100
Cl.O=C(Nc1ccc(Oc2ccc3[nH]c(NC(=O)c4ccco4)nc3c2)cc1)Nc1cc(C(F)(F)F)ccc1F [GW683134A] | 28 | 6.2 | 29 | 100 | 100 | 90 | 53 | 100 | 85 | 86
COc1ccc2cc(-c3c(-c4ccncc4)nc(-c4ccc(S(C)(=O)=O)cc4C)n3C)ccc2c1 [SB-633825] | 96 | 23 | 66 | 65 | 86 | 83 | 60 | 60 | 79 | 90
C[C@@H](Oc1cc(-n2cnc3ccc(OC4CCN(C)CC4)cc32)sc1C(N)=O)c1ccccc1Cl [GSK579289A] | 77 | 24 | 93 | 78 | 100 | 95 | 41 | 83 | 65 | 67
Cl.O=C(Nc1ccc(Oc2ccc3[nH]c(NC(=O)c4ccccc4)nc3c2)cc1)Nc1cc(C(F)(F)F)ccc1F [GW709042A] | 39 | 9.5 | 72 | 100 | 100 | 100 | 57 | 100 | 84 | 100
COc1cc2ncn(-c3cc(O[C@H](C)c4ccccc4Cl)c(C(N)=O)s3)c2cc1OC [GSK237701A] | 70 | 26 | 81 | 70 | 100 | 100 | 2.6 | 84 | 83 | 100
CN(C)c1cc2c(Nc3ccc4c(cnn4Cc4ccccc4)c3)ncnc2cn1 [GW282974X] | 97 | – | 89 | 100 | 98 | 100 | – | 90 | 73 | 88
COc1ccc(COc2ccc(Cc3cnc(N)nc3N)cc2OC)cc1 [GW632580X] | 83 | 86 | 100 | 77 | 89 | 95 | 65 | 97 | 91 | 90
CN1CCN(C(=O)c2ccc(NC(=O)Nc3ccc(N(C)c4ccnc(Nc5ccc(CS(C)(=O)=O)cc5)n4)cc3)cc2)CC1.Cl [GW830263A] | 74 | 85 | 71 | 70 | 64 | 86 | 83 | 38 | 57 | 4
NS(=O)(=O)c1ccc(N/N=C2\C(=O)Nc3ccc(C(=O)NCc4ccncc4)cc32)cc1 [GW300657X] | 69 | 100 | 81 | 72 | 100 | 80 | 67 | 87 | 72 | 99
Cl.c1ccc(Cc2nc3ccc(Nc4ncnc5ccccc45)cc3[nH]2)cc1 [GR269666A] | 100 | 100 | 93 | 100 | 100 | 100 | 100 | 100 | 100 | 100

SMILES | Percent Control (LRRK2) [%] | Percent Control (LTK) [%] | Percent Control (LYN) [%] | Percent Control (LZK) [%] | Percent Control (MAK) [%] | Percent Control (MAP3K15) [%] | Percent Control (MAP3K1) [%] | Percent Control (MAP3K2) [%] | Percent Control (MAP3K3) [%] | Percent Control (MAP3K4) [%]
O=C1Nc2ccc(C(=O)c3ccco3)cc2C1=Cc1cc(Cl)c(O)c(Cl)c1 [GW406108X] | 13 | 93 | 86 | 94 | 100 | 90 | 63 | 96 | 78 | 100
CC(C)COC(=O)c1ccc2c(c1)/C(=C/Nc1ccc(S(N)(=O)=O)cc1)C(=O)N2 [GW416981X] | 56 | 100 | 100 | 100 | 100 | 100 | 67 | 66 | 90 | 100
COc1cc(C=NNc2ncnc3c2cnn3-c2ccccc2)ccc1O [GW513184X] | 100 | 100 | 74 | 98 | 78 | 100 | 100 | 99 | 73 | 100
CCc1ccc(Oc2nccc(-c3c(-c4ccc(F)cc4)ncn3C3CCNCC3)n2)cc1 [SB-242719] | 100 | 95 | 100 | 95 | 100 | 91 | 67 | 98 | 66 | 93
NS(=O)(=O)c1ccc(N/N=C2\C(=O)Nc3ccc(-c4cnco4)cc32)cc1 [GW276655] | 44 | 100 | 100 | 62 | 100 | 75 | 100 | 79 | 74 | 82
NS(=O)(=O)c1ccc(Nc2ncc(-c3ccccc3)o2)cc1 [GW572399X] | 76 | 100 | 100 | 100 | 100 | 99 | 59 | 87 | 100 | 100
NS(=O)(=O)c1ccc(N/N=C2\C(=O)Nc3ccc(C(=O)NCCc4c[nH]cn4)cc32)cc1 [GW300660X] | 78 | 100 | 100 | 100 | 100 | 100 | 47 | 82 | 96 | 100
CN(C)CCNC(=O)Nc1ccc(N(C)c2ccnc(Nc3ccc(CS(C)(=O)=O)cc3)n2)cc1.Cl [GW830900A] | 83 | 100 | 100 | 75 | 100 | 100 | 82 | 69 | 84 | 99
COc1cccc(-c2c[nH]c3c(N/N=C/c4ccncc4)ncnc23)c1 [GW814408X] | 100 | 98 | 50 | 93 | 100 | 100 | 92 | 65 | 57 | 100
COc1cc(/C=N/Nc2ncnc3[nH]ncc23)ccc1O [GW578748X] | 54 | 100 | 86 | 100 | 100 | 96 | 49 | 67 | 85 | 93
COc1cc(N2CCN(C(C)C)CC2)ccc1Nc1nc(Nc2ccc(F)cc2C(=O)NC[C@@H](O)CO)c2cc[nH]c2n1 [GSK1392956A] | 12 | 66 | 92 | 100 | 100 | 93 | 86 | 100 | 88 | 94
COc1ccccc1-c1cc(/C=C2\C(=O)Nc3ncc(Br)cc32)cc(Br)c1O [GW442130X] | 100 | 100 | 100 | 84 | 100 | 89 | 99 | 100 | 100 | 100
COC(=O)Nc1nc2ccc(Oc3ccc(NC(=O)Nc4cc(C(F)(F)F)ccc4F)cc3)cc2s1.Cl [GW693917A] | 39 | 18 | 19 | 78 | 100 | 100 | 53 | 92 | 79 | 80
O=C(Nc1n[nH]c2nc(-c3ccc(O)cc3)c(Br)cc12)C1CC1 [SB-725317] | 89 | 60 | 100 | 100 | 39 | 94 | 60 | 84 | 97 | 100
COc1ccc2[nH]c3c4[nH]c5ccc(OC)cc5c4c4c(c3c2c1)C(=O)NC4=O [GW296115X] | 2.8 | 58 | 69 | 77 | 82 | 64 | 71 | 85 | 59 | 100
C/C(Nc1ccc(S(N)(=O)=O)cc1)=C1/C(=O)Nc2ccccc21 [GW335962X] | 55 | 78 | 87 | 97 | 98 | 93 | 62 | 53 | 55 | 100
COc1cc(C)c(N(C)C(=O)CN(C)C)cc1Nc1nc(Nc2cccc(F)c2C(N)=O)c2cc[nH]c2n1 [GSK2219385] | 11 | 74 | 100 | 80 | 100 | 98 | 83 | 93 | 67 | 90
CC1=C(C(=O)Nc2ccc3[nH]ncc3c2)C(c2ccc3ccccc3c2)CC(=O)N1 (centres unmarked) [GSK270822A] | 100 | 100 | 66 | 72 | 100 | 73 | 68 | 60 | 84 | 100
Nc1ncnc2occ(-c3ccc(NC(=O)Nc4cc(C(F)(F)F)ccc4F)cc3)c12 [GW770249X] | 77 | 4.5 | 29 | 100 | 100 | 100 | 51 | 91 | 91 | 94
COc1ccc2c(-c3ccnc(Nc4cccc(OC(F)(F)F)c4)n3)cnn2n1 [GW810372X] | 72 | 100 | 100 | 100 | 100 | 100 | 70 | 96 | 90 | 71
